# Experimental data published in article PMC7862700, “An all-to-all approach to the identification of sequence-specific readers for epigenetic DNA modifications on cytosine”.
# How the values were obtained:
# Assay in all cases: DAPPL (digital affinity profiling via proximity ligation, sequencing); 10 mM Tris-HCl pH 7.5, 50 mM NaCl, 1 mM DTT, 4% glycerol, room temperature, 30 min; GST-TFs on glutathione beads, 16-mer random dsDNA library, 0.1% formaldehyde crosslink after washing; high values mean tight binding
# [1] = biological target: T1, FLI1 (Homo sapiens, UniProt Q01543 1-452); conditions: protein: recombinant; tags: N-terminal GST; dsDNA, one strand shown
# T1 sequence: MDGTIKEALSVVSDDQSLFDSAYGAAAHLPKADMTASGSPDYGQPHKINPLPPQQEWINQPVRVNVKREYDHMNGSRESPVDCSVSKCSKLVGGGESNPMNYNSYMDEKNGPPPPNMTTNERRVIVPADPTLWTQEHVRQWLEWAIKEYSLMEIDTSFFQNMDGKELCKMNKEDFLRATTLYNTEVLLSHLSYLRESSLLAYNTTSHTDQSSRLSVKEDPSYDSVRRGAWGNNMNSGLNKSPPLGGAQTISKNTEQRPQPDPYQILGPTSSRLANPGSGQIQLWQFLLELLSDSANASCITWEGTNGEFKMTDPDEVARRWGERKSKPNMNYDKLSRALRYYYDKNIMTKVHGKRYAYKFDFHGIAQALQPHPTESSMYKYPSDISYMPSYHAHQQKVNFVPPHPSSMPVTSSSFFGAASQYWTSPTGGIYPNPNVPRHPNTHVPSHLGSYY
# How it was run: (§1)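 In yeast, human transcription factors were expressed with a GST fusion, then pulled down on glutathione beads and given DNA barcodes. Pooled with a tag-only sample, they were exposed to 200 nmole of a 16-mer random double-stranded DNA library (Tris/NaCl/DTT/glycerol buffer, room temperature, 30 min), washed, crosslinked with 0.1% formaldehyde, proximity-ligated using BsaI/T4 ligase for 1 h at 37 °C, PCR-amplified and read on an Illumina NextSeq500. Each hexamer's frequency of reads for a factor, divided by the matching frequency for the tag-only sample, gives the binding signal.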
# [2] = biological target: T2, ELK1 (Homo sapiens, UniProt P19419 1-428); conditions: protein: recombinant; tags: N-terminal GST; dsDNA, one strand shown
# T2 sequence: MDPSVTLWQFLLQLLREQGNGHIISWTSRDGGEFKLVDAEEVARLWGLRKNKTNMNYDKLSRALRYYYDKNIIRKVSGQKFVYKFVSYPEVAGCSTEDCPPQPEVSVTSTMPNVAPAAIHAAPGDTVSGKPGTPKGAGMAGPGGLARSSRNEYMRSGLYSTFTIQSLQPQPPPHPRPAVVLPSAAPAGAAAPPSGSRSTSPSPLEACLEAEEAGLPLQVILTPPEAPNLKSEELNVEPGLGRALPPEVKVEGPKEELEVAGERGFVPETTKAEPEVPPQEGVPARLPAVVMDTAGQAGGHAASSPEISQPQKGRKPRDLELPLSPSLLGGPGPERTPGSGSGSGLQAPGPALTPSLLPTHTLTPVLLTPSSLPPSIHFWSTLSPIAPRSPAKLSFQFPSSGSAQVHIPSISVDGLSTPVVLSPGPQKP
# How it was run: as §1
# [3] = biological target: T3, GABPA (Homo sapiens, UniProt Q06546 1-454); conditions: protein: recombinant; tags: N-terminal GST; dsDNA, one strand shown
# T3 sequence: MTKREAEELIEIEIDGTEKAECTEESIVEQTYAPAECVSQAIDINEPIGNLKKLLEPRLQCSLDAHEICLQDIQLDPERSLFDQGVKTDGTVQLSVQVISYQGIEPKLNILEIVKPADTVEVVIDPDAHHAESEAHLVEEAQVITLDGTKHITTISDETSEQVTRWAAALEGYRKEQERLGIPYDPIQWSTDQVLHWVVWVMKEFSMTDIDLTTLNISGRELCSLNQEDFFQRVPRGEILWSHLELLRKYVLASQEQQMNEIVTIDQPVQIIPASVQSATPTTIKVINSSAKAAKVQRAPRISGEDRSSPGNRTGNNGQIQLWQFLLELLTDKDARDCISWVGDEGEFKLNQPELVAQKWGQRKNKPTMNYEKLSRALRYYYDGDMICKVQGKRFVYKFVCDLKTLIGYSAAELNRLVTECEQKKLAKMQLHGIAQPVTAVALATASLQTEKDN
# How it was run: as §1
# [4] = biological target: T4, ERG (Homo sapiens, UniProt P11308 1-479); conditions: protein: recombinant; tags: N-terminal GST; dsDNA, one strand shown
# T4 sequence: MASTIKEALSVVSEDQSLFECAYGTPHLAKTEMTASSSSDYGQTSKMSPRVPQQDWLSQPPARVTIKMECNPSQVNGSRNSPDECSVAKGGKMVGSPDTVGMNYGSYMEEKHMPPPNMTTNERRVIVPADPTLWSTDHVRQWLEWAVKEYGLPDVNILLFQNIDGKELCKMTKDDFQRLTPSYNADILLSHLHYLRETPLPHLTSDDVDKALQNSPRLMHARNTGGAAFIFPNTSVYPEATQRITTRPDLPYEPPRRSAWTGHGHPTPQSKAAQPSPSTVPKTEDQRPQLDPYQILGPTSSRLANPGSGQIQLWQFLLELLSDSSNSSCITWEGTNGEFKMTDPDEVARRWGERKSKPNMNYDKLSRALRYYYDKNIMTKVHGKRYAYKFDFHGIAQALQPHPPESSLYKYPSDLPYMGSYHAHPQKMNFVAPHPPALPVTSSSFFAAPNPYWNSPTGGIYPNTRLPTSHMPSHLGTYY
# How it was run: as §1
# [5] = biological target: ELF1 (Homo sapiens, UniProt P32519 1-619); conditions: protein: recombinant; tags: N-terminal GST; dsDNA, one strand shown
# How it was run: as §1
# [6] = biological target: T5, EHF (Homo sapiens, UniProt Q9NZC4 1-300); conditions: protein: recombinant; tags: N-terminal GST; dsDNA, one strand shown
# T5 sequence: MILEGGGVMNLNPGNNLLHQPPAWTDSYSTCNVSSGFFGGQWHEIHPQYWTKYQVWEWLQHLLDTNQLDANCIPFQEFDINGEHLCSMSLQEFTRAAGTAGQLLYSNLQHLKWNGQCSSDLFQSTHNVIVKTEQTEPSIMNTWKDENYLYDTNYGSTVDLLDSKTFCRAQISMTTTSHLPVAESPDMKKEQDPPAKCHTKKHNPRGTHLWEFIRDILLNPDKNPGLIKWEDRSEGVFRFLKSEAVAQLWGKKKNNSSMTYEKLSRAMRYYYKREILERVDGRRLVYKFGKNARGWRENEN
# How it was run: as §1
# [7] = biological target: SPI1 (Homo sapiens, UniProt P17947 1-270); conditions: protein: recombinant; tags: N-terminal GST; dsDNA, one strand shown
# How it was run: as §1
# [8] = biological target: SPIB (Homo sapiens, UniProt Q01892 1-262); conditions: protein: recombinant; tags: N-terminal GST; dsDNA, one strand shown
# How it was run: as §1
# [9] = biological target: T6, ELK3 (Homo sapiens, UniProt P41970 1-407); conditions: protein: recombinant; tags: N-terminal GST; dsDNA, one strand shown
# T6 sequence: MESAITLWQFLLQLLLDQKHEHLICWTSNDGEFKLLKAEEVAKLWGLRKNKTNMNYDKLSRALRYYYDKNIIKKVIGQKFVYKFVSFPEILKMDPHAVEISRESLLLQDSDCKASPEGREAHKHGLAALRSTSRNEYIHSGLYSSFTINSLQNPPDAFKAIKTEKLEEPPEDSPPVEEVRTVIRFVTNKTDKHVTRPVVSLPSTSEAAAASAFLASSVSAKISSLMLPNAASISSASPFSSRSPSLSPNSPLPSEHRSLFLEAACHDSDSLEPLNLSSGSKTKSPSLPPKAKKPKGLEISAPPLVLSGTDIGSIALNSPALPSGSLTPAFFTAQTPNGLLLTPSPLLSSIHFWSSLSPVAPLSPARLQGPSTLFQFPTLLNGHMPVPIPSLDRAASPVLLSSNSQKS
# How it was run: as §1
# [10] = biological target: T7, FEV (Homo sapiens, UniProt Q99581 1-238); conditions: protein: recombinant; tags: N-terminal GST; dsDNA, one strand shown
# T7 sequence: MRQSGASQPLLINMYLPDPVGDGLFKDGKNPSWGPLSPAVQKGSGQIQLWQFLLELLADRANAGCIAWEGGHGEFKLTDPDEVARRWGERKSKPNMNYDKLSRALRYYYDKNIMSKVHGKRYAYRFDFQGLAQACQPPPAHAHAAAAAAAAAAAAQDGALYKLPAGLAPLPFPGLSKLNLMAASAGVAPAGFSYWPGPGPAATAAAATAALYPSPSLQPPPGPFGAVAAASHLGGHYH
# How it was run: as §1
# [11] = biological target: ETV5 (Homo sapiens, UniProt P41161 1-510); conditions: protein: recombinant; tags: N-terminal GST; dsDNA, one strand shown
# How it was run: as §1
# [12] = biological target: HSF1 (Homo sapiens, UniProt Q00613 1-529); conditions: protein: recombinant; tags: N-terminal GST; chain copies: 3; dsDNA, one strand shown
# How it was run: as §1
# [13] = biological target: T8, SPIC (Homo sapiens, UniProt Q8N5J4 1-248); conditions: protein: recombinant; tags: N-terminal GST; dsDNA, one strand shown
# T8 sequence: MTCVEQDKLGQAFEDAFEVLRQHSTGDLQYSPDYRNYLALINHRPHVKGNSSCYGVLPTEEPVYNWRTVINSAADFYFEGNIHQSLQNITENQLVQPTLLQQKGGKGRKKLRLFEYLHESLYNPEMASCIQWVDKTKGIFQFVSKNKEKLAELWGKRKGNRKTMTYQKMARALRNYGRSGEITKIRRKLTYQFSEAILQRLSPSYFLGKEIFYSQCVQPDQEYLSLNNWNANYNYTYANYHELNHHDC
# How it was run: as §1
# [14] = biological target: ELF4 (Homo sapiens, UniProt Q99607 1-663); conditions: protein: recombinant; tags: N-terminal GST; dsDNA, one strand shown
# How it was run: as §1
# [15] = biological target: T9, ELK4 (Homo sapiens, UniProt P28324-2 1-405); conditions: protein: recombinant; tags: N-terminal GST; dsDNA, one strand shown
# T9 sequence: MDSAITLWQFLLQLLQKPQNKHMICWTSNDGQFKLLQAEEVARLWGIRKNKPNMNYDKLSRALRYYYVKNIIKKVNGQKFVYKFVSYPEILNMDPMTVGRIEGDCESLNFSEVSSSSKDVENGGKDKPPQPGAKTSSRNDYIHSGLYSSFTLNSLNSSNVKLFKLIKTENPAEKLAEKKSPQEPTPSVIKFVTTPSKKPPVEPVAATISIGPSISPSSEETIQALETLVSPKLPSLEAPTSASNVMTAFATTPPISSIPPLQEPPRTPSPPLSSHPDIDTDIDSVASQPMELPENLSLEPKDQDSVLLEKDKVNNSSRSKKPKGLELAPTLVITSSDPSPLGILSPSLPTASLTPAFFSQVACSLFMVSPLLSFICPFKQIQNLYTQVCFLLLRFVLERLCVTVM
# How it was run: as §1
# [16] = biological target: T10, ETV2 (Homo sapiens, UniProt O00321 1-342); conditions: protein: recombinant; tags: N-terminal GST; dsDNA, one strand shown
# T10 sequence: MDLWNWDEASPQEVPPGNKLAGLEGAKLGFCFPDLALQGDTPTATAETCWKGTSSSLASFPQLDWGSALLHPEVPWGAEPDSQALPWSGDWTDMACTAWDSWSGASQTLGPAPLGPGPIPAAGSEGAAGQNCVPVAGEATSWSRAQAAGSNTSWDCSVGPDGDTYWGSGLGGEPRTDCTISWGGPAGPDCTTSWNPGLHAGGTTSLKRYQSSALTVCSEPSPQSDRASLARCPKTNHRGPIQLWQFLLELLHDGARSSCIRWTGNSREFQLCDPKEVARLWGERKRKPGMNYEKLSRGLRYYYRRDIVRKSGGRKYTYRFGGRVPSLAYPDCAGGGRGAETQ
# How it was run: as §1
# [17] = biological target: T11, ELF3 (Homo sapiens, UniProt P78545 1-371); conditions: protein: recombinant; tags: N-terminal GST; dsDNA, one strand shown
# T11 sequence: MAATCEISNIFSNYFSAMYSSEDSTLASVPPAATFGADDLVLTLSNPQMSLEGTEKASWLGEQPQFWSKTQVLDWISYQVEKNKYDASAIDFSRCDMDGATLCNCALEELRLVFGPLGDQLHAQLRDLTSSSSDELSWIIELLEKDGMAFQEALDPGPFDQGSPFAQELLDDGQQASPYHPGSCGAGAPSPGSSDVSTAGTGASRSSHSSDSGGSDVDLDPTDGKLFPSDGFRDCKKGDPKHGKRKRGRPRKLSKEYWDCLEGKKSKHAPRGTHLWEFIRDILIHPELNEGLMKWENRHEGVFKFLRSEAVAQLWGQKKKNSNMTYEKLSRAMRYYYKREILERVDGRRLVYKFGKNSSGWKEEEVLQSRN
# How it was run: as §1
# [18] = biological target: ETV1 (Homo sapiens, UniProt P50549 1-477); conditions: protein: recombinant; tags: N-terminal GST; dsDNA, one strand shown
# How it was run: as §1
# Chain of ETV5 (P41161 whole entry): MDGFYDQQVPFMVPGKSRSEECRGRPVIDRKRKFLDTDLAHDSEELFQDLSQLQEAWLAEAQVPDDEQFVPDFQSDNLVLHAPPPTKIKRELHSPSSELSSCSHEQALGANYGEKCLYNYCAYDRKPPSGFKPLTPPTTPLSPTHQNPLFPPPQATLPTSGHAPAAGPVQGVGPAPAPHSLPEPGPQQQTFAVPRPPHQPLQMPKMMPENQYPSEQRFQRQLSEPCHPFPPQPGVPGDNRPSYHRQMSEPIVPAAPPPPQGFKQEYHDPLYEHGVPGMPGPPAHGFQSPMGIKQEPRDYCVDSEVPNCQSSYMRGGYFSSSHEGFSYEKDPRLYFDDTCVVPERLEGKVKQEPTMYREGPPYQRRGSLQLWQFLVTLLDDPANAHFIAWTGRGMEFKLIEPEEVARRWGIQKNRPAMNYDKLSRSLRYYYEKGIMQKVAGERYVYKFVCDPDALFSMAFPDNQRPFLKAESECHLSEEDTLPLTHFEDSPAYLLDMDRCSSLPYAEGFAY
# Chain of ETV1 (P50549 whole entry): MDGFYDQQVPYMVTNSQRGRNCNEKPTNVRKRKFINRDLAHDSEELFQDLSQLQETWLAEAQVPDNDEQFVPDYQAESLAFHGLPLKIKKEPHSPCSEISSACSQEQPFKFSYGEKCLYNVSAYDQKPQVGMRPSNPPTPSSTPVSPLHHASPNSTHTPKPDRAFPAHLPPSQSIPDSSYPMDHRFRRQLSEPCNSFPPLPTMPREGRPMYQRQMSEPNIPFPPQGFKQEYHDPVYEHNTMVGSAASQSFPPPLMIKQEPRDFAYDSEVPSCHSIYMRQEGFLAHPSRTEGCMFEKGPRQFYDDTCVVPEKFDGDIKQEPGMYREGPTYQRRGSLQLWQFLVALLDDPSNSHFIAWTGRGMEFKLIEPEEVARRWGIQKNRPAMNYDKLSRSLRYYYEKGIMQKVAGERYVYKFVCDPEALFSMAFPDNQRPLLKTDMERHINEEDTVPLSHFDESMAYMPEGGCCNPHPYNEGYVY
# Chain of ELF4 (Q99607 whole entry): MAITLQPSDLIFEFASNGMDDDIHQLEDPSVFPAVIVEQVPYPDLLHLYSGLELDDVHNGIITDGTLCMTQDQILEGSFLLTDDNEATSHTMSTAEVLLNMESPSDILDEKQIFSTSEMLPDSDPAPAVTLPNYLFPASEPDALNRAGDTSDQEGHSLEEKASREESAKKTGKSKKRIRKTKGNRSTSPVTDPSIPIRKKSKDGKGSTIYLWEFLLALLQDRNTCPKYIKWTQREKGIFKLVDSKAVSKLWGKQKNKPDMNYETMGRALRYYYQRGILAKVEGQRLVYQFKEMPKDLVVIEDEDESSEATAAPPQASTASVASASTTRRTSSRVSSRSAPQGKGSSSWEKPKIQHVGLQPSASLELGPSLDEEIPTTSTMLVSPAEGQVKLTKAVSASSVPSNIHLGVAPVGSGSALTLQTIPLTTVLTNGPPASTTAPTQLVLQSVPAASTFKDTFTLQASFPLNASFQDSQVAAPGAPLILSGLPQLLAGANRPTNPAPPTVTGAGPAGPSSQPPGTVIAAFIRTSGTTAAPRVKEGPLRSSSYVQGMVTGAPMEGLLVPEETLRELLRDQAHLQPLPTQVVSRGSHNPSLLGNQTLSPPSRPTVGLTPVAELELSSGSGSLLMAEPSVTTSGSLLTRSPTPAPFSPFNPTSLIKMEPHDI
# Chain of ELF1 (P32519 whole entry): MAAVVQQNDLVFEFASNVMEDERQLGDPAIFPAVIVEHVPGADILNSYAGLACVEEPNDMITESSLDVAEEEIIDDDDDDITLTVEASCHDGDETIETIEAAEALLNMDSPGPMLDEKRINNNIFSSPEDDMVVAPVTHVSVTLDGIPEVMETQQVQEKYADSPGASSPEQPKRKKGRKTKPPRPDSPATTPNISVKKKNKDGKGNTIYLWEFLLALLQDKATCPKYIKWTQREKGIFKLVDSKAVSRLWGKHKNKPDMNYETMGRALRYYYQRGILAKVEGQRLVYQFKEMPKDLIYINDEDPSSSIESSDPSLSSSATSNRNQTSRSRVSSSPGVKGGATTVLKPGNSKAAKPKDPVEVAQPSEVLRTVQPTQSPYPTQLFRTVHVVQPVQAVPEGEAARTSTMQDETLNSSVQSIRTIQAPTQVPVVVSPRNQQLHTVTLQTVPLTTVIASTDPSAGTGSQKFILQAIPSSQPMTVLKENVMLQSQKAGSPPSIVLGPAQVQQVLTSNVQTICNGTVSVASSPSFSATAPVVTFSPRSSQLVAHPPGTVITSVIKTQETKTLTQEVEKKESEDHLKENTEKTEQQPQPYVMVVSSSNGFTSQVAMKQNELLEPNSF
# Chain of SPIB (Q01892 whole entry): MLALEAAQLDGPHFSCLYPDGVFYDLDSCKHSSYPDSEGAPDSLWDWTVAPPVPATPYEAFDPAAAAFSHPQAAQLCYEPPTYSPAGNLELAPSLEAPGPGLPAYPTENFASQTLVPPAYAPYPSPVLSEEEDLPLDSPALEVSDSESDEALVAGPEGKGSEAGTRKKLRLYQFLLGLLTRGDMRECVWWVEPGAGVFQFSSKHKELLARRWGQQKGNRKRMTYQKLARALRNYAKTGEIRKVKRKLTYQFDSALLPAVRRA
# Chain of HSF1 (Q00613 whole entry): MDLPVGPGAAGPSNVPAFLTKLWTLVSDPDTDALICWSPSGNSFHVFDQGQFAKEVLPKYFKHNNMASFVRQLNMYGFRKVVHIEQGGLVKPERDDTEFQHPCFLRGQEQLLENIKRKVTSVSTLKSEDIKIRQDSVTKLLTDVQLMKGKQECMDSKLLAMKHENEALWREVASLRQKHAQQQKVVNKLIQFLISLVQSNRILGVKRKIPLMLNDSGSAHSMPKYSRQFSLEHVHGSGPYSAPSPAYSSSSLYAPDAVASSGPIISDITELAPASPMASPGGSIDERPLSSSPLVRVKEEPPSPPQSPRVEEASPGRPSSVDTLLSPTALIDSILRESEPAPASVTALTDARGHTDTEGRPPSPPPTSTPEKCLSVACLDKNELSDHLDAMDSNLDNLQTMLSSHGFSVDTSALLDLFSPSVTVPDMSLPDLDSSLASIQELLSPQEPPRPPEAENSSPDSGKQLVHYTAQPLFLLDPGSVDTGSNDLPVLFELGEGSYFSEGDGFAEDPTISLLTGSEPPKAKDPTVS
sequence,measurement,setting,value
TCGCAC,binding signal,[1],"1.11 fold enrichment (6-mer frequency, TF over GST control)"
same,binding signal,[2],"1.1 fold enrichment (6-mer frequency, TF over GST control)"
same,binding signal,[3],"1.09 fold enrichment (6-mer frequency, TF over GST control)"
same,binding signal,[4],"1.07 fold enrichment (6-mer frequency, TF over GST control)"
same,binding signal,[5],"1.13 fold enrichment (6-mer frequency, TF over GST control)"
same,binding signal,[6],"1.06 fold enrichment (6-mer frequency, TF over GST control)"
same,binding signal,[7],"1.13 fold enrichment (6-mer frequency, TF over GST control)"
same,binding signal,[8],"1.02 fold enrichment (6-mer frequency, TF over GST control)"
same,binding signal,[9],"1.02 fold enrichment (6-mer frequency, TF over GST control)"
same,binding signal,[10],"1.12 fold enrichment (6-mer frequency, TF over GST control)"
same,binding signal,[11],"1.01 fold enrichment (6-mer frequency, TF over GST control)"
same,binding signal,[12],"1.03 fold enrichment (6-mer frequency, TF over GST control)"
same,binding signal,[13],"1.06 fold enrichment (6-mer frequency, TF over GST control)"
same,binding signal,[14],"1.13 fold enrichment (6-mer frequency, TF over GST control)"
same,binding signal,[15],"1.08 fold enrichment (6-mer frequency, TF over GST control)"
same,binding signal,[16],"1.07 fold enrichment (6-mer frequency, TF over GST control)"
same,binding signal,[17],"1.18 fold enrichment (6-mer frequency, TF over GST control)"
same,binding signal,[18],"1.04 fold enrichment (6-mer frequency, TF over GST control)"
